# Data as given in the supplement of paper PMC10600219.
# Whole data set: some 2,800 compounds, median “cell viability relative to vehicle” near 1.1, cut for the lowest 2% near 0.19. What follows is part of a selection rich in the lowest values, with near analogues and random picks from the rest.
# Test system: NCI-H2228 parental
# Assay: cell viability relative to vehicle (fraction of vehicle); NCI-H2228 is an ALK-positive lung cancer line and DTP means drug-tolerant persister; higher = less growth inhibition
# Details: 100 nM; treatment time 6 days
# Procedure, shortened: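 Parental NCI-H2228 cells and drug-tolerant persister cells (made with 1000 nM of a targeted drug for 13 days) were seeded in 384-well plates. The next day, the 3114-agent TargetMol anti-cancer compound library was added at 100 nM, with DMSO as vehicle. After 6 days, ATP was read with the CellTiter-Glo 3D Cell Viability Assay. Each value is cell viability relative to vehicle-treated cells.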
row,SMILES,cell viability
1,Cc1ccccc1C(C(=O)NC1CCCCC1)N(C(=O)Cn1cnc2ccccc21)c1cccc(F)c1 (stereo unspecified),1.19
2,CN1CCN(c2ccc(OC(F)(F)F)c(Nc3ncc4c(n3)-c3c(c(C(N)=O)nn3CCO)CC4)c2)CC1,0.168
3,CCC(=O)Nc1cccc(Oc2nc(Nc3ccc(N4CCN(C)CC4)cc3OC)ncc2Cl)c1,1.22
4,C=CC(=O)Nc1cccc(Oc2nc(Nc3ccc(N4CCN(C)CC4)cc3OC)ncc2Cl)c1,1.19
5,CCCCc1nc2ccc(NC(=O)NC3CCCCC3)cc2n1Cc1ccc(-c2ccccc2C(=O)O)cc1,1.08
6,Cc1cc2cc(Oc3ccnc(Nc4cccc(CS(=O)(=O)NCCN(C)C)c4)n3)ccc2[nH]1 [Sulfatinib],1.03
7,CN(Cc1cnc2nc(N)nc(N)c2n1)c1ccc(C(=O)N[C@@H](CCC(=O)O)C(=O)O)cc1 [Methotrexate],0.375
8,Cc1nc(=O)c2cc(CN(C)c3ccc(C(=O)N[C@@H](CCC(=O)O)C(=O)O)s3)ccc2[nH]1 [Raltitrexed],0.151
9,Nc1nc(=O)c2c([nH]1)NCC(CNc1ccc(C(=O)N[C@@H](CCC(=O)O)C(=O)O)cc1)N2C=O (stereo partly specified) [Calcium folinate],1.08
10,COc1cc(/C=C/CO)cc(OC)c1O[C@@H]1O[C@H](CO)[C@@H](O)[C@H](O)[C@H]1O [eleutheroside-b],1.13
11,CCCCNNC(=O)c1ccc(-c2cccc(F)c2F)cc1,1.03
12,COc1cc(/C=C/C(=O)NCCn2c(C(F)(F)F)cc3ccccc32)cc(OC)c1OC,1.05
13,COc1cc(CCC(=O)CC(=O)CCc2ccc(O)c(OC)c2)ccc1O [Tetrahydro Curcumin],1.03
14,CCCS(=O)(=O)Nc1ccc(F)c(C(=O)c2c[nH]c3ncc(-c4ccc(Cl)cc4)cc23)c1F [Vemurafenib],1.2
15,CS(=O)(=O)Nc1cc(-c2ccc3ncnc(Nc4ccc(F)c(Cl)c4)c3c2)cnc1Cl,1.08
16,COc1ncc(-c2ccc3nccc(-c4ccnnc4)c3c2)cc1NS(=O)(=O)c1ccc(F)cc1F [Omipalisib],0.148
17,CO[C@@H](C)Cn1c(=O)n(C)c2cnc3ccc(-c4cncc(C(C)(C)O)c4)cc3c21,0.412
18,O=C(O)c1c[nH]c2cc(Cl)c(-c3ccc(C4(O)CCC4)cc3)cc12,1.09
19,C/C=C1\NC(=O)[C@H]2CSSCC/C=C/[C@H](CC(=O)N[C@H](C(C)C)C(=O)N2)OC(=O)[C@H](C(C)C)NC1=O [Romidepsin],0.0515
20,CCN(CC)CCNc1ccc(C)c2sc3ccccc3c(=O)c12 [Lucanthone],0.956
21,COCC[n+]1c2c(n(Cc3cnccn3)c1C)C(=O)c1ccccc1C2=O,0.0796
